Calls of active or inactive are those of the source. The calls were made as follows: active = hit-call score of the fitted dose curve at least 0.9, where 1 is the maximum; inactive = score below 0.9.
Columns and labels:
[1] = read-out: Vascular endothelial growth factor receptor 2 (Homo sapiens) (UniProt P35968); test: BSK_4H_VEGFRII: BioMAP Diversity Plus: 4H Assay for Vascular endothelial growth factor receptor 2 (VEGFR2) Biomarker Activity (AID 2283031); conditions: primary human endothelial cells (HUVEC); actives raise or lower the signal;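 as to AC50: cell-surface VEGFR2 protein level quantified by ELISA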
In short: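 VEGFRII levels on human vascular endothelial primary cells were determined by ELISA at 24 hours post-dosing, with gain- or loss-of-signal fitted against DMSO controls.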

[2] = read-out: Human Leukocyte Antigen - DR isotype (HLADR), HLA-DRA (gene 3122); test: BSK_BE3C_HLADR: BioMAP Diversity Plus: BE3C Assay for Human Leukocyte Antigen - DR isotype (HLADR) Biomarker Activity (AID 2283032); conditions: primary human bronchial epithelial cells; actives raise or lower the signal
In short: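 Primary human bronchial epithelial cells (BE3C); 24 h chemical exposure; HLA-DR by ELISA; bidirectional curve fit vs DMSO baseline.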

[3] = read-out: Vascular cell adhesion molecule 1 (VCAM1), VCAM1 (gene 7412); test: BSK_4H_VCAM1: BioMAP Diversity Plus: 4H Assay for Vascular cell adhesion molecule 1 (VCAM1) Biomarker Activity (AID 2283033); conditions: primary human endothelial cells (HUVEC); actives raise or lower the signal
In short: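 HUVEC, 24 h post-dose; VCAM-1 by ELISA. Bidirectional curve fit vs DMSO baseline. Parallel SRB total-protein stain (0.1% SRB after 10% TCA fixation, 560 nm) for cytotoxicity.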

[4] = read-out: Monokine induced gamma interferon (MIG), CXCL9 (gene 4283); test: BSK_BE3C_MIG: BioMAP Diversity Plus: BE3C Assay for Monokine induced gamma interferon (MIG) Biomarker Activity (AID 2283035); conditions: primary human bronchial epithelial cells; actives raise or lower the signal
In short: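 ELISA quantified MIG after 24 h exposure of primary bronchial epithelial cultures, analysed in both directions relative to DMSO. Cytotoxicity tracked in parallel cultures by sulforhodamine B staining.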

[5] = read-out: Transforming growth factor beta 1 (TGFb1), TGFB1 (gene 7040); test: BSK_BE3C_TGFb1: BioMAP Diversity Plus: BE3C Assay for Transforming growth factor beta 1 (TGFb1) Biomarker Activity (AID 2283036); conditions: primary human bronchial epithelial cells; actives raise or lower the signal
In short: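 Read-out: ELISA for TGF-b1 in primary human bronchial epithelial cultures, 24 h post-dose. Bidirectional curve fitting vs DMSO control; gain or loss of signal both scored.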

[6] = read-out: Plasminogen activator inhibitor-1 (PAI1), SERPINE1 (gene 5054); test: BSK_BE3C_PAI1: BioMAP Diversity Plus: BE3C Assay for Plasminogen activator inhibitor-1 (PAI1) Biomarker Activity (AID 2283037); conditions: primary human bronchial epithelial cells; actives raise or lower the signal
In short: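 ELISA read-out of PAI-1 from human bronchial epithelial primary cells, 24 h post-dosing; bidirectional curve fit vs DMSO baseline, gain or loss of signal scored.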

[7] = read-out: Urokinase-type plasminogen activator receptor (uPAR), PLAUR (gene 5329); test: BSK_BE3C_uPAR: BioMAP Diversity Plus: BE3C Assay for Urokinase-type plasminogen activator receptor (uPAR) Biomarker Activity (AID 2283039); conditions: primary human bronchial epithelial cells; actives raise or lower the signal
In short: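 ELISA readout of uPAR on human lung primary bronchial epithelial cells, 24 h post-dosing. Bidirectional curve fit relative to DMSO vehicle baseline; gain or loss of signal both scored.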

[8] = read-out: Interleukin-6 (IL6), IL6 (gene 3569); test: BSK_CASM3C_IL6: BioMAP Diversity Plus: CASM3C Assay for Interleukin-6 (IL6) Biomarker Activity for (AID 2283040); conditions: primary human coronary artery smooth muscle cells; actives raise or lower the signal
[9] = read-out: Interferon-gamma inducible Protein 10 (IP10), CXCL10 (gene 3627); test: BSK_BE3C_IP10: BioMAP Diversity Plus: BE3C Assay for Interferon-gamma inducible Protein 10 (IP10) Biomarker Activity (AID 2283034); conditions: primary human bronchial epithelial cells; actives raise or lower the signal
In short: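 ELISA readout of IP-10 in BE3C system: primary human bronchial epithelial cells, 24 h post-dosing; bidirectional curve fit vs DMSO baseline.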

[10] = read-out: urokinase plasminogen activator (uPA), PLAU (gene 5328); test: BSK_BE3C_uPA: BioMAP Diversity Plus: BE3C Assay for urokinase plasminogen activator (uPA) Biomarker Activity (AID 2283038); conditions: primary human bronchial epithelial cells; actives raise or lower the signal
In short: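 Measured by ELISA: uPA from human primary bronchial epithelial cells 24 h after chemical treatment. Values derive from bidirectional curve fitting with DMSO serving as negative control. Total protein by SRB staining in parallel wells flagged overt cytotoxicity.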

Measured: AC50

CCCCCCCCN(C)CCCCCCCC
not listed: [9] | [10]
inactive: all other assays above

CCOC(=O)O[C@H](C)OC(=O)c1ccc2c(c1)cc(C(=O)NC1CCN(C(C)C)CC1)n2Cc1cc(-c2ccc(Cl)s2)on1
active: [1] 5.06 µM | [2] 10.7 µM | [3] 5.44 µM | [9] 11.5 µM | [4] 14.4 µM | [5] 11.8 µM | [6] 12.1 µM | [10] 9.63 µM | [7] 9.89 µM | [8] 9.24 µM

Oc1ccc2ccccc2c1
active: [8] 20 µM
not listed: [9]
inactive: all other assays above

Cc1c2ccccc2c(C)c2c1ccc1ccccc12
active: [3] 20 µM | [5] 6.06 µM | [6] 29 µM | [8] 20 µM
not listed: [1]
inactive: all other assays above

O=C(OCCCCCCOC(=O)c1ccccc1)c1ccccc1
not listed: [9] | [10]
inactive: all other assays above

O=C(Nc1ccc(Cl)cc1)Nc1ccc(Cl)c(Cl)c1
active: [1] 2.19 µM | [2] 1.39 µM | [3] 3.48 µM | [6] 1.11 µM | [7] 1.1 µM | [8] 12.7 µM
inactive: [4] | [5]

Oc1ccccc1
not listed: [9]
inactive: all other assays above

O=C1c2ccccc2C(=O)N1CCc1noc(-c2ccc(CN3CCCCCC3)s2)n1
not listed: [9]
inactive: all other assays above

COc1cccc([C@H](O)C2CCN(CCc3ccc(F)cc3)CC2)c1OC
active: [3] 12.9 µM
not listed: [10]
inactive: all other assays above

CC(C)(C)c1csc(-c2cc3cc(OCc4ccccc4CC(=O)O)ccc3o2)n1
inactive: [5] | [8]
active: [1] 9.41 µM | [2] 6.97 µM | [3] 31.1 µM | [9] 6.96 µM | [4] 11.4 µM | [6] 5.03 µM | [10] 11.6 µM | [7] 12.2 µM

CC(C)(O)c1ccc(CNC(=O)c2cccnc2Oc2ccc3nonc3c2)cc1
active: [8] 20 µM
not listed: [9] | [10]
inactive: all other assays above

COc1ccc2cc(S(=O)(=O)N[C@H](CC(=O)N[C@H](Cc3ccc(CN4[C@H](C)CCC[C@@H]4C)cc3)C(=O)N(C)C(C)C)c3ccc4c(c3)OCO4)ccc2c1
active: [2] 32.8 µM | [9] 31.1 µM | [4] 33.5 µM | [6] 19.1 µM | [10] 14.6 µM | [7] 18.5 µM
inactive: [1] | [3] | [5] | [8]

CC(C)(c1cc(Br)c(O)c(Br)c1)c1cc(Br)c(O)c(Br)c1
active: [2] 7.25 µM | [3] 29.6 µM | [4] 9.16 µM | [5] 5.15 µM | [6] 4.89 µM | [7] 9.25 µM
inactive: [1] | [8]

Cc1ccc2oc(CN(Cc3ccccc3)C(=O)Nc3c(F)cc(F)cc3F)c(-c3ccc(Cl)cc3)c2c1
not listed: [10]
inactive: all other assays above

O=c1[nH]sc2ccccc12
active: [2] 28.1 µM | [3] 7.17 µM | [9] 28 µM | [4] 32.3 µM | [5] 20 µM | [6] 37.2 µM | [10] 33.6 µM | [7] 35 µM | [8] 8.69 µM
inactive: [1]

O=C1CCC(C2CCCCC2)CC1
active: [2] 25.9 µM
not listed: [9]
inactive: all other assays above

O=CCCCC=O
active: [2] 33.5 µM | [3] 31.5 µM | [6] 32.8 µM
not listed: [9]
inactive: all other assays above

CC/C(=C(/CC)c1ccc(O)cc1)c1ccc(O)cc1
inactive: [1] | [8]
active: [2] 23.4 µM | [3] 28.9 µM | [9] 17.1 µM | [4] 33 µM | [5] 6.47 µM | [6] 20 µM | [10] 33.6 µM | [7] 31.3 µM

Source: PubChem BioAssay (EPA / NIEHS)
